Reference: PubChem BioAssay AID1159580 (chemical genetic matrix, 2015)
The whole screen tested about 5,500 compounds, of which about 2,000 (36%) were called active. Not shown: some 18% with an inconclusive outcome. No stated cut-off is given here; in the data, active means normalized growth mostly below about 0.91 (no sharp cut-off); inconclusive means no clear call, values can overlap the other calls; inactive means mostly above about 0.92. This is one part of the list. Where a SMILES comes first, the peptide text is derived from it. Bridges are numbered along the chain shown (N, C = ends). [ ]: non-standard residue; d: D form. The star is where a group is joined. Heptanoyl(6-Me) = CC(C)CCCCC(=O)*; Dab = NCC[CH](N)C(=O)O

Test: chemical genetic growth profiling, strain panel (AID 1159580);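 further: tested at 20 µM; growth read once vehicle control cultures reached saturation at 30 °C; 1 = growth at the plate median or of vehicle wells; lower values mean less growth of the strain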
Conditions: S. cerevisiae deletion strains, growth OD

Measured: normalized growth

CCC(C)C1NC(=O)C(CCN)NC(=O)C(NC(=O)C(CCN)NC(=O)C(NC(=O)C(CCN)NC(=O)CCCCC(C)C)C(C)O)CCNC(=O)C(C(C)O)NC(=O)C(CCN)NC(=O)C(CCN)NC(=O)C(C(C)CC)NC1=O (configuration not stated) ({Heptanoyl(6-Me)}-[Dab]T[Dab][Dab][Dab]II[Dab][Dab]T; lactam 4-C; configuration not given here)
inactive: locus YHR030C, strain SLT2, active compounds read low 0.976 | locus YJL095W, strain BCK1, active compounds read low 0.985 | locus YJR066W, strain TOR1, active compounds read low 0.95 | locus YLR113W, strain HOG1, active compounds read low 0.967 | locus YNL183C, strain NPR1, active compounds read low 0.944 | locus YOR231W, strain MKK1, active compounds read low 0.971 | locus YPL256C, strain CLN2, active compounds read low 0.973
